Assay outcomes as filed in PubChem BioAssay.
HSF1 inhib = HSF1 inhibitors in luciferase reporter cells, primary screen, cell-based, NIH3T3, luminescence. NIH3T3-HGL HSE-luciferase, MG132-induced, luminescence 8 h; hits give low values. activity change, negative = inhibition, % at 7.5 µM (by protocol). actives 0.77% (n = 300,000). AID 2098, 2009;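 active means more than half of replicate wells show activity change below -50%, luminescence cut by over half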;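 further: luciferase reports HSF-1 transcriptional activity via heat shock element; 0% = median of DMSO wells and -100% = zero luminescence signal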
S1P3 antag = S1P3 receptor antagonists, primary screen, cell-based; Sphingosine 1-phosphate receptor 3 (Homo sapiens), Q99500; CHO S1P3 NFAT-BLA reporter, FRET fluorescence, antagonist mode; inhibition, % at 4.98 µM; actives 0.27% (n = 170,000); AID 485, 2006;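 active means inhibition above the plate cutoff, the mean inhibition of test wells on that plate plus 3 SD, cut at about 28% in these data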;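 further: cells challenged with S1P at its EC80 of 0.8 µM; blue over green emission ratio from cleaved BLA substrate after 4 h stimulation; 0% = S1P-stimulated wells and 100% = unstimulated DMSO-only wells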
S1P4 agonist = S1P4 receptor agonists, primary screen, cell-based | Sphingosine 1-phosphate receptor 4 (Homo sapiens), O95977 | S1P4-expressing cell line, agonist reporter assay | activation, % at 4.98 µM | actives 0.35% (n = 220,000); in the data active means activation above about 11%;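 further: 0% = DMSO vehicle and 100% = reference agonist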
Target sequence (O95977 whole entry, looked up): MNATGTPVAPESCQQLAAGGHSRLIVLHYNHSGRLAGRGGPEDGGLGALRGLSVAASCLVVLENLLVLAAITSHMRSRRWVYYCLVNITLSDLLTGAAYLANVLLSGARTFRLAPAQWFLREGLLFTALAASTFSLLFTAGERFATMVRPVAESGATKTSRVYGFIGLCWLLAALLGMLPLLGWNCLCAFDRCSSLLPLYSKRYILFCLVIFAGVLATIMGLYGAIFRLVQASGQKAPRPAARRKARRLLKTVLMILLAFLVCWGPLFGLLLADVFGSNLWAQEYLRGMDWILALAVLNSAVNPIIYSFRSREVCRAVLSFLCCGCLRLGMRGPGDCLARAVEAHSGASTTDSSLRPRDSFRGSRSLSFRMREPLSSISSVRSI
S1P4 antagonist = S1P4 receptor antagonists, primary screen, cell-based; S1P4-expressing cells, antagonist mode, reporter read-out; actives 0.26% (n = 220,000); inhibition, % at 4.98 µM; Sphingosine 1-phosphate receptor 4 (Homo sapiens), O95977; in the data active means inhibition above about 29%;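 further: 0% = wells stimulated with agonist and 100% = vehicle wells without agonist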
HSF1 activator = HSF-1 activators, primary screen, NIH3T3-HGL cells, MG132 stress, luminescence, single point; actives 1.7% (n = 300,000); activation, % at 9 µM; AID 504408, 2011; NIH3T3-HGL HSF-1 luciferase reporter, 8 h; 100% = twice DMSO control signal;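 active means mean replicate activation of at least 50% with a set share of replicates each reaching 50%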;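 further: 0% = median of the neutral control wells and 100% = twice that signal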
Hsp70 act = Hsp70 transcriptional activators, primary screen, cell-based, HeLa, Hsp70 promoter luciferase, luminescence, 10 µM; HeLa Hsp70 promoter luciferase reporter; scaled: vehicle 0, proteasome-inhibitor control 100%; activation, % at 10 µM; actives 0.04% (n = 200,000); AID 1203, 2008;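 active means activation above the mean across all tested compounds plus 3 SD, cutoff set per campaign, cut at about 5.5% in these data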;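 further: 100% = MG132 at 30 µM as the positive control and 0% = DMSO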
Numbers without * were called inactive; · = not tested or not shown. Most compounds without a hit are left out; they make up all but 2.9% or so of the library.

SMILES | HSF1 inhib | S1P3 antag | S1P4 agonist | S1P4 antagonist | HSF1 activator | Hsp70 act
CN1CCN(NC(=O)c2cc([N+](=O)[O-])cc([N+](=O)[O-])c2)CC1 | 1 | · | 1 | -15 | 19 | 0
O=C(/C=C/c1ccc(F)cc1)NCCCn1ccnc1 | 3 | · | · | · | -4 | ·
CCOc1cc(N2CCOCC2)c(OCC)cc1NC(=O)CN1C(=O)NC(Cc2ccccc2)C1=O (stereo not given) | -1 | -7 | 12* | -30 | 0 | 0
O=C(NCCc1ccc(Cl)cc1)c1ccc2nc[nH]c2c1 | 23 | -10 | 1 | -3 | 22 | 0
O=C(NS(=O)(=O)Oc1ccccc1F)OC[C@@H]1CCCN2CCCCC12 (stereo not given in full) | 7 | · | · | · | 1 | ·
CC(C)c1nnc(SCc2ccc(CSc3nnc(C(C)C)n3N)cc2)n1N | 26 | -29 | 1 | 0 | 80* | 0
CC(C)COc1ccc(CNC(=S)N/N=C/c2ccc([N+](=O)[O-])cc2)cc1 | 6 | · | -1 | -2 | -2 | 0
Oc1ccc(C2=NN(c3ccccc3)C(c3ccc(F)cc3)C2)cc1 (stereo not given) | -75* | · | · | · | -80 | ·
O=C(OC1CCOC1=O)c1ccc(N2CCCC2)c([N+](=O)[O-])c1 (stereo not given) | -8 | -9 | 0 | -17 | 0 | 0
CN1CCN(c2nc(-c3ccc(Cl)s3)cs2)CC1 | 3 | 4 | -1 | -17 | 8 | 0
Cc1cc(C)c(S(=O)(=O)N2CCC(C(=O)NCc3ccco3)CC2)c(C)c1 | 8 | · | -2 | -5 | 54* | 0
Cc1ccccc1Cn1c(-c2cncs2)nc2ccccc21 | 65 | 18 | 1 | -7 | 69* | 0
Cc1[nH][nH]c(=O)c1C=NCc1cccs1 | 27 | -1 | 5 | -17 | 69* | 0
O=C(Oc1ccccc1/C=C\C(=O)c1cc2ccccc2o1)c1cccc(F)c1 | 199 | -6 | 2 | -3 | 235* | 0
COc1ccc2c(c1)CCc1sc(NC(=O)c3ccco3)nc1-2 | 26 | · | 1 | -14 | 32 | 0
Cc1cc(C)nc(NS(=O)(=O)c2ccc(NC(=O)c3cc(=O)c4ccccc4o3)cc2)n1 | 2 | · | · | · | 3 | ·
COc1ccc(N2CCN(C(CNC(=O)C(=O)NCc3ccc4c(c3)OCO4)c3ccco3)CC2)cc1 (stereo not given) | 0 | 13 | 1 | -7 | -10 | 0
COC(=O)c1cccc(CSc2nc3ccccc3[nH]2)c1 | 25 | 1 | 0 | -10 | 55* | 0
Cc1ccccc1N=C(NOCc1ccc(Cl)cc1Cl)c1nonc1N | 16 | · | 1 | -2 | 5 | 1
COc1cccc(CNc2ccc([N+](=O)[O-])cc2Cl)c1O | 72 | -10 | 1 | -8 | 97* | 0
O=C(Nc1nccs1)c1ccc(-c2ccc(Cl)cc2)o1 | 25 | -3 | 0 | 14 | 57* | 0
CCN(CC)S(=O)(=O)c1ccc2c(c1)nc(SCC(=O)NC1CC1)n2-c1ccccc1OC | 16 | 20 | 0 | -11 | 56* | 0
Nc1c(-c2ccc(Cl)cc2)nnn1-c1ccccc1 | 38 | · | 0 | -12 | 58* | 0
Cc1cccc(-c2noc(-c3ccc(Cl)cc3[N+](=O)[O-])n2)c1 | 9 | -7 | 3 | -7 | 38 | 0
Cc1ccc(CN(C(=O)COc2ccc(Br)cc2)C2CCS(=O)(=O)C2)o1 (stereo not given) | 2 | · | · | · | 17 | ·
SMILES | HSF1 inhib | S1P3 antag | S1P4 agonist | S1P4 antagonist | HSF1 activator | Hsp70 act
Cc1ccc(-c2cc(C(F)(F)F)c(C#N)c(=O)[nH]2)cc1 | -14 | -12 | -1 | -1 | -9 | 0
CCOC(=O)c1sc2nc(-c3cccnc3)ccc2c1N | 36 | 5 | 1 | -19 | 75* | 0
COc1ccc(/C=C/C(=O)c2cc(Br)ccc2OC(=O)c2ccco2)cc1OC | 15 | -27 | 1 | 11 | 18 | -1
CC(C)(C)c1ccc(/C=C/C(=O)Nc2ccncc2)cc1 | 40 | -20 | -2 | -28 | 56* | 0
O=C(Nc1ccc(S(=O)(=O)Nc2ncccn2)cc1)C1=NN(c2ccccc2)C(=O)CC1 | 0 | 5 | -1 | 1 | -14 | ·
CC[n+]1c(/C=C/c2cc([N+](=O)[O-])ccc2O)ccc2ccccc21 | -58* | · | · | · | -67 | ·
CC(C)N(Cc1nc(-c2ccccc2)no1)C(=O)CN(C)S(=O)(=O)c1ccc(Br)cc1 | -3 | · | -1 | 1 | 3 | 0
O=C(CCC1CCCN(C(=O)c2ccc3cc[nH]c3c2)C1)NCc1ccc(F)c(F)c1 (stereo not given) | 24 | -6 | 0 | 8 | 57* | 0
Cc1ccc2c(c1)C(O)(CC(=O)c1ccc3c(c1)OCO3)C(=O)N2 (stereo not given) | -3 | 6 | -1 | -4 | 5 | 2
CCCSc1nnc(CNS(=O)(=O)c2ccc(C)cc2)n1C | -61* | · | · | · | -66 | ·
Cc1ccc(N2CCN(CCc3nc4cc(NC(=O)c5ccco5)ccc4n3C)CC2)cc1 | 25 | -29 | 1 | -3 | 69* | 0
Cc1cc(C)c(NC(=O)C(C)N2CCCCCC2)c(C)c1 (stereo not given) | 2 | · | · | · | 16 | ·
c1ccc(COc2cccc(CN3CCN(c4ccccn4)CC3)c2)cc1 | -55* | 10 | 1 | 2 | -63 | 0
Cc1nc2sccn2c(=O)c1CCN1CCC(=C(c2ccc(F)cc2)c2ccc(F)cc2)CC1 | 0 | -2 | 0 | -1 | -6 | 0
NS(=O)(=O)c1ccc(CCNC(=O)CCCCCn2c(=S)[nH]c3ccc(Br)cc3c2=O)cc1 | -3 | -12 | 2 | -25 | -2 | 0
Cc1cnn(-c2cc(N/N=C/c3cccc(F)c3)ncn2)c1 | 17 | -9 | 1 | -16 | 56* | 0
COC(=O)c1c(C)[nH]c(C(=O)/C=C/c2cccc(Cl)c2)c1C | 267 | -12 | 1 | -4 | 356* | 0
O=C1CCCN1CCC1CCN(C(=O)Nc2ccccc2)CC1 | -68* | -8 | 2 | -13 | -73 | 0
COc1ccc(OCc2cc(C(=O)N(C)CCC3CCOCC3)no2)c(Cl)c1 | 38 | · | · | · | 77* | ·
COc1cc(/C=N/NC(N)=O)cc(Br)c1OCc1ccccc1C | 2 | · | 1 | 10 | 19 | 0
COc1cc(/C=N/NC(=O)c2nnn(-c3nonc3N)c2C(C)C)ccc1OCc1ccc(F)cc1 | 25 | · | · | · | 27 | ·
COc1ccc(CCNC(=O)CC2SC(=NCCC(C)C)NC2=O)cc1OC (stereo not given) | 0 | -16 | 3 | -26 | -9 | 0
CC1=Nc2cc(C(=O)O)ccc2Sc2c(C)ccc(C)c21 | 110 | -1 | 0 | 6 | 101* | 0
COc1c(Cl)cc(Cl)cc1/C=C/C(=O)c1ccc(NC(=O)c2cccs2)cc1 | 76 | -5 | 1 | -26 | 115* | 0
